Sampled rows, rich in hits. Any-hit rate of the full collection: about 12%.
Shiga inhibitor: blocks Shiga toxin action in Vero cells. inhibition, % at 38.7 µM. actives 9.2% (n = 290,000). AID 2315. Vero cells, Shiga toxin protein synthesis inhibition reporter; in the data active = inhibition mostly above about 28%, no sharp cut-off; inactive = mostly below about 43%; also: 0% is about no effect
Sm TGR inh: S. mansoni TGR enzyme inhibition. purified TGR, DTNB reduction, TNB absorbance 405 nm. Potency, µM (titrated, usually from 114 µM), without a hit: at the highest dose activity change, negative = inhibition, usual class: inhibitors. actives 3% (n = 360,000). AID 485364; active = well fitted inhibition curve with a large enough effect; inconclusive = small, poorly fitted or top-dose-only effect; inactive = no such curve, though single readings can be large or run the other way; also: potency is read from the fitted curve at half-maximal effect; % is scaled to controls: 0 for no effect and ±100 for the full control effect; nearly all actives have a fitted effect of over 60% in size
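First, TGR (20 nM dispensed) and NADPH were mixed with compound. Second, a 15 min room-temperature incubation followed. Third, further NADPH and then DTNB were added to start the reaction. Finally, TNB absorbance was monitored kinetically.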
CHX counter: counter-screen hit for Shiga toxin inhibitors, cycloheximide; cell reporter, cycloheximide protein synthesis inhibition counterscreen; actives 12% (n = 300,000); AID 2314; max response, %; in the data active = max response mostly above about 13%, no sharp cut-off; inactive = mostly below about 14%; also: read at 38.3 µM for the half of the compounds with a filed dose; 0% is about no effect
FMDV antiviral: blocks foot and mouth disease virus; FMDV antiviral cell-based qHTS; Potency, µM (doses to about 57.9 µM), for inactives: at the highest dose activity change, negative = inhibition, actives largely listed as inhibitors; actives 1.2% (n = 410,000); AID 1159524; calls by dose curve; tested in HEK293T cells; also: read-out not given here; potency is read from the fitted curve at half-maximal effect; % is scaled to controls: 0 for no effect and ±100 for the full control effect; nearly all actives have a fitted effect of over 45% in size
Starred values were filed as active, the others as inactive; i = inactive; ? = inconclusive; . = not tested or not shown.

SMILES	Shiga inhibitor	Sm TGR inh	CHX counter	FMDV antiviral
CCN(C(=O)C(=O)c1c[nH]c2ccccc12)c1ccccc1	19	-13%	18*	2%
CC(=O)N(C)c1ccc(N=Nc2c(C)[nH]n(C(N)=S)c2=O)cc1	49*	0%	39*	3%
Cc1ccc(NCc2cccn2-c2nnc(N3CCC(C(=O)NCCc4ccccc4)CC3)s2)cc1	.	-4%	.	2%
Cc1cccc(CSc2nc3c(c(-c4cccs4)c2C#N)CN(C)CC3)c1	-9	-29%	-7	-16%
O=C(NCc1ccccc1Br)c1cnc2sc(N3CCCCCC3)nn2c1=O	.	3%	.	?
Cc1nn(-c2ccccc2)c(Cl)c1/C=N\NC(=O)c1cnccn1	-9	0%	-3	14%
COc1ccc(CC(=O)Nc2ccc(-c3nc4ccccc4s3)c(C)c2)cc1OC	.	1%	.	-27%
CCc1ccc(-c2nc(CS(=O)CC(=O)O)c(C)o2)cc1 (centres undefined)	53*	0.35µM*	46*	-4%
O=C(Nc1cccc(F)c1)c1ccc2c(c1)OCO2	69*	4%	59*	12%
CC(C)NC(=O)/C(C#N)=C/c1cccc(NC(=O)c2ccccc2Cl)c1	-3	-9%	3	14µM*
COc1ccc(/C(C)=N/NC(=O)c2ccccc2OCc2ccccc2)c(OC)c1	165*	7%	33*	8%
O=C(/C=C/c1cccs1)Nc1nncs1	54*	3%	34*	59%
O=C(O)c1csc(-c2cccc(Cl)c2)n1	5	0%	9.7*	14%
COc1ccc(-n2c(C)c(C)c3c(NCCCN(C)C)ncnc32)cc1	-14	-1%	-4	-14%
CCN(CC)S(=O)(=O)c1cccc(-c2nnc(SCc3nc4ccccc4s3)o2)c1	82	-7%	23*	0%
Cn1c(=N)n(CC(=O)c2ccc(F)cc2)c2ccccc21	68*	-11%	37*	-24%
Cn1cnnc1SCc1nc(N)nc(Nc2ccccc2)n1	28	4%	3	65%
CCOCCCN(Cc1ccco1)C(=O)c1cc2c(s1)-c1c(C)cccc1OC2	.	-7%	.	17%
CCC(=NCCOc1ccc(Cl)cc1)c1c(O)n(C)c(=O)n(C)c1=O	-2	3%	-1	25µM*
CCOc1ccc(-c2nc(CSc3nnc(C)s3)cs2)cc1OC	89*	-10%	37*	-13%
COc1ccc(C)cc1NC(=O)c1cc2ccccc2cc1OCC(=O)NCc1ccco1	8	-3%	30*	-22%
Fc1ccc(Nc2nc(Nc3ccc(F)cc3)nc(N3CCOCC3)n2)cc1	.	-6%	.	?
CC(C)C(=O)N1CCN(c2ccc(NC(=O)c3ccc(Br)o3)cc2)CC1	10	5%	-3	-16%
CCN1CCN(Cc2ccc(NC(=O)Nc3ccccc3Cl)cc2)CC1	97*	-4%	47*	29%
O=C(NCc1ccco1)c1ccc(COc2cc(Cl)ccc2Cl)cc1	69*	-11%	24*	-23%
SMILES	Shiga inhibitor	Sm TGR inh	CHX counter	FMDV antiviral
COc1ccc(-c2csc(N3C(=O)C4C5c6ccccc6C(c6ccccc65)[C@@H]4C3=O)n2)cc1 (some centres undefined)	-6	1%	-4	-16%
C/C(CC(=O)Nc1ccc(N(C)C)cc1)=N\NC(=O)c1ccccn1	98*	?	33*	5%
Cc1ccc(C(=O)OCC(=O)Nc2ccc3c(c2)OCO3)o1	24	-23%	21	23%
Cc1cccc(-c2noc(-c3ccc4c(c3)OCO4)n2)c1	-5	0%	-2	-64%
O=C(c1cccc(F)c1)N1CCC2(CC1)CCN(c1ccc(-c3ccccc3)cc1)CC2	.	.	.	-18%
CN(C)CCCCOc1ccc(Br)cc1Cl	28	.	14*	2%
COc1ccc(OC)c(-n2c(O)c(/C=C3\C(C)=Nc4ccccc43)c(=O)[nH]c2=O)c1	-8	?	1	?
CCc1ccc(OC(=O)c2sc3ncn(Cc4cccc(F)c4)c(=O)c3c2C)cc1	.	7%	.	0%
COc1ccc(NCc2ccc([N+](=O)[O-])s2)c(OC)c1	34*	?	25*	-15%
CC(C)c1ccc(NC(=S)Nc2cccc3ccccc23)cc1	98*	-17%	55*	?
c1ccc(Oc2cc(-n3cccn3)ncn2)cc1	74*	-6%	54*	13%
CN=C1S/C(=C\c2ccc(OCC(=O)OC)c(OC)c2)C(=O)N1C	.	3%	13*	44%
S=C(NCc1ccccc1)NCc1ccccn1	17	9%	-2	24%
COc1ccccc1C(=O)NCCSc1c(C)[nH]c2ccccc12	.	2%	.	?
O=C(CCC1CCCCC1)NCCN1C2=NC[C@H](Cc3ccc(O)cc3)N2C[C@H]1Cc1ccc(O)cc1	-10	35µM*	3	-19%
CS(=O)(=O)N(CC(=O)Nc1ccccc1F)C1CCCCC1	.	0%	-2	-5%
C=CCN1C(=O)/C(=N/n2cnnc2)c2ccccc21	6	-3%	-3	-5%
CSc1cccc(N2C(=O)N(CC(=O)NCc3ccccc3Cl)c3ccccc3S2(=O)=O)c1	.	4%	.	-9%
COc1cc(OC)c(N(C)C(=O)c2c(C)oc3ncnc(N4CCCCC4)c23)cc1Cl	.	-1%	.	-13%
CC(=O)OCC1=C(C(=O)O)N2C(=O)C(NC(=O)C(C)Cn3nc(C)c(Cl)c3C)C2SC1 (centres undefined)	-9	28µM*	11	-19%
Cc1nc(C(=O)NNC(=O)Nc2ccccc2)cs1	18	-8%	13*	0%
Cc1ccc(S(=O)(=O)/N=C2/NC(=O)/C(=C\c3cc(Br)cc(Br)c3O)S2)cc1	37	28µM*	-3	8%
O=C(O)CCNC(=O)/C(=C/c1ccco1)NC(=O)c1ccco1	.	-24%	-1	-3%
CCOc1ccc(OCCC(=O)OCC(=O)N2CCN(S(=O)(=O)c3ccc(C)cc3)CC2)cc1	.	50µM*	.	?
COc1ccc(CCNC2=C(Cl)C(=O)N(CCc3ccc(OC)c(OC)c3)C2=O)cc1OC	-8	-13%	15	10µM*
SMILES	Shiga inhibitor	Sm TGR inh	CHX counter	FMDV antiviral
Cc1nc(Sc2ccccc2)c(C#N)c(C)c1[N+](=O)[O-]	-13	-19%	-3	?
Cc1cc2oc3c(c(=O)c2cc1C)C(c1ccc(C(C)C)cc1)N(c1nc(C)c(C)s1)C3=O (centres undefined)	.	3%	.	1%
O=C(C[n+]1ccccn1)c1ccccc1	40*	-11%	15*	29%
COc1cc2oc(=O)ccc2cc1O	-4	.	-6	.
COc1ccc(C)cc1NC(=O)NCc1ccco1	-3	-9%	2	5%
Cc1ccc(-n2c(=O)c3c(cnn3C)n(Cc3ccccc3F)c2=O)cc1	.	3%	.	3%
CC(C)(C)OC(=O)CNC(=O)c1nc[nH]c1C(=O)NCc1ccc(CNC(=O)OC(C)(C)C)cc1	-2	1%	-2	?
Cc1cccc(Nc2cc(C)nc3nc(Cc4ccc(Cl)cc4)nn23)c1	.	-1%	.	-22%
O=c1ccc2cc3c4c(c2o1)CCCN4CCC3	-5	50µM*	-4	-16%
CCSc1nsc(NC(=O)Nc2cccc(OC)c2)n1	.	4%	29*	-26%

Source: PubChem BioAssay
